Nrf2 block = blocks Nrf2 signaling. A549 ARE-Fluc reporter, luciferase luminescence, 18-24 h. Potency, µM (top dose mostly 46 µM), without a hit: at the highest dose activity change, negative = inhibition, usual class: inhibitors. actives 2.1% (n = 360,000); note: % is set by controls: 0 for no effect and ±100 for the full control effect; nearly all actives have a fitted effect of over 60% in size
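Nrf2 activity is the BugLite luminescence, read 15 min after reagent at room temperature, following CellTiter-Fluor cytotoxicity readout (30 min, 37C). Compound titrations were applied for 18-24 h to 5000 A549 ARE_Fluc cells/well in 5% FBS OPTI-MEM.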
Nrf2 ARE act = activates Nrf2 signaling; AID 624171; actives 0.31% (n = 410,000); Potency, µM (doses to about 46.1 µM), inactives show at the highest dose activation, usual class: activators; AREc32 ARE-luciferase reporter (MCF7-derived line), luminescence, 24 h; note: % of control where 0% means no effect; nearly all actives have a fitted effect of over 65% in size
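ARE activation measured as luciferase luminescence (Steady-Glo, 30 min RT) in AREc32_Fluc cells after 24 hr compound exposure at 37 deg C, 5% CO2; cells seeded overnight at 1000/well in OPTI-MEM, 5% FBS.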
A549 viability = counter-screen for Nrf2 inhibitors: cytotoxicity in A549 cells. Potency, µM (top dose mostly 46 µM), without a hit: top-dose activity change, negative = cytotoxicity, most hits filed as inhibitors. actives 0.16% (n = 390,000). A549 ARE-Fluc cells, CellTiter-Fluor viability, 18-24 h; note: % is set by controls: 0 for no effect and ±100 for the full control effect
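A549 ARE_Fluc cells in 5% FBS OPTI-MEM were exposed to compounds in concentration-response for 18-24 h at 37 deg C. Viability was read by CellTiter-Fluor fluorescence (Ex 405/Em 525) after 30 min, before the luciferase read.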
Pin1 inhibitor = human Pin1 inhibition. Q13526. Pin1 FP peptide displacement, HiFluor488, 10 min. Potency, µM (series often up to 115 µM), without a hit: top-dose activity, negative = inhibition, most hits filed as inhibitors. actives 0.009% (n = 390,000). AID 504891; active = well fitted inhibition curve with a large enough effect in the polarisation, with a control signal flat, not every such curve was filed as active; inconclusive = small, poorly fitted or top-dose-only effect, or effect the other way, or a change in a side signal; inactive = no such curve, though single readings can be large or run the other way; the % refers to the polarisation; note: % is set by controls: 0 for no effect and ±100 for the full control effect
Target sequence (Q13526 whole entry, looked up): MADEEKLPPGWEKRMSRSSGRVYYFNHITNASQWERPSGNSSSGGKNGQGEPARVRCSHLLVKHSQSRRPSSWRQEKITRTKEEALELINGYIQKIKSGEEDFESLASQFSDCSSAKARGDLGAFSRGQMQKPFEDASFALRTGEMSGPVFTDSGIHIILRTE
Starred values were filed as active, the others as inactive; ? = inconclusive; . = no result shown. In the library only some 2.2% were active in any assay of this set; here they are far more common. Unless noted, calls come from the whole dose curve; as a rule, active = well fitted curve in the direction sought with a large enough effect; inconclusive = small, poorly fitted or top-dose-only effect, or another doubt; inactive = no such curve, though single readings can be large; an effect the other way counts as inactive or inconclusive. Potency is the fitted concentration of half-maximal effect.

SMILES	Nrf2 block	Nrf2 ARE act	A549 viability	Pin1 inhibitor
CCC(=O)N1c2ccc(S(=O)(=O)CCC(=O)N3CCN(c4cc(C)ccc4C)CC3)cc2CC1C (stereo not given)	?	0%	0%	-3%
Cc1ccc(C(=O)/C=C/C(=O)O)cc1	4%	22µM*	12%	?
CC1Cc2cc(S(=O)(=O)N3CCN(c4ccccc4F)CC3)ccc2N1C(=O)C1CC1 (stereo not given)	15µM*	-1%	-8%	13%
CC(C)(C)OC(=O)COc1cc(OCC(=O)OC(C)(C)C)c2c(=O)cc(-c3ccccc3)oc2c1	23µM*	-2%	16µM*	-16%
O=C(Nc1cccc(S(=O)(=O)N2CCCCC2)c1)c1ccc(S(=O)(=O)C(F)F)cc1	18µM*	0%	-19%	5%
COc1cc(CN(C(=O)c2ccc(OC(C)C)cc2)c2ccccn2)cc(OC)c1OC	5.2µM*	4%	-5%	-5%
Cn1nc(C(=O)Nc2ccccc2C#N)c2c1-c1ccccc1SC2	-19%	7%	2%	-1%
Cc1ccc(C)c(/C=N/Nc2ccccn2)c1	?	8.9µM*	1%	1%
CC(=O)N(Cc1ccc(F)cc1)C1=C(NCc2ccccc2)C(=O)c2ccccc2C1=O	6.3µM*	-2%	10µM*	-1%
CC(C)Nc1cccc(S(=O)(=O)N2CCCN(S(=O)(=O)c3ccc4c(c3)OCCO4)CC2)c1	?	.	-3%	12%
CC(C)CC(CSc1ccc(Br)cc1)N1CCN(C)CCC1=O (stereo not given)	?	.	-4%	-1%
Cn1c(CNC(=O)CSc2nc(-c3ccccc3F)nc3cc(=O)[nH]n23)nc2ccccc21	?	-1%	7%	?
COc1ccc(OC)c(Nc2nc3ccccc3nc2-n2nc(C)cc2C)c1	19%	4%	-1%	?
Cc1cc(N2CCCC2)ccc1NC(=O)COc1cccc(C(F)(F)F)c1	5.8µM*	-1%	-20%	-4%
Cc1ccc2oc(C(=O)Nc3sc4c(c3C(=O)NCc3ccccc3)CCCC4)cc(=O)c2c1	-3%	0%	0%	2%
COc1cccc(C2C(C#N)=C(NC(=O)NCc3ccccc3)Oc3ccc4ccccc4c32)c1 (stereo not given)	-7%	.	?	17%
O=C1OC(/C(=C\Nc2cc(Cl)ccc2O)[N+](=O)[O-])c2ccccc21 (stereo not given)	?	11µM*	-8%	.
CSCC[C@H](NC(=O)c1cccc(S(=O)(=O)N2CCCCCC2)c1)c1nc2ccccc2[nH]1	18µM*	0%	?	41%
O=C(CSC1=Nc2ccccc2C2=NC(Cc3ccccc3)C(=O)N12)Nc1cccc(Cl)c1 (stereo not given)	.	1%	-17%	17%
COc1ccc(NC(=O)c2cccc(Oc3ccccc3)c2)cn1	26µM*	0%	-13%	-5%
CCOC(=O)c1[nH]c(C)c(CCC(=O)Nc2cc(Cl)ccc2C)c1C	.	0%	-15%	4%
CCOc1ccc(-c2cc(CCCC(=O)NCCc3cc(OC)c(OC)c(OC)c3)no2)cc1	15µM*	-1%	-4%	-9%
NNc1nc(-c2ccccc2)nc2sc3c(c12)CCCC3	?	1.4µM*	8%	9%
COc1ccc(CNC(=O)C(=O)NCC(c2cccnc2)N2CCN(c3ccccc3)CC2)cc1 (stereo not given)	6%	-1%	-11%	4%
O=C(NC1CCCC1)c1ccc(CSc2nc3ccncc3n2Cc2ccc(F)cc2)cc1	?	4%	1%	10%
SMILES	Nrf2 block	Nrf2 ARE act	A549 viability	Pin1 inhibitor
CC(C)(C)C1CCc2c(sc(NC(=O)CCC(=O)O)c2C(=O)Nc2ccccc2C(F)(F)F)C1 (stereo not given)	18µM*	1%	?	.
COc1ccccc1NS(=O)(=O)c1ccc2oc(SCC(C)=O)nc2c1	?	3%	-5%	-1%
CCOC(=O)CSc1nc2ccccc2c(=O)n1CCc1ccc(OC)c(OC)c1	.	0%	2%	?
C=CCN(c1ccccc1)S(=O)(=O)c1cc(C(=O)NC2=NCCS2)ccc1Cl	3%	-1%	5%	-6%
COc1ccccc1NS(=O)(=O)c1ccc2oc(SC)nc2c1	21µM*	4%	1%	-2%
Cc1ccc(NC(=O)c2ccc(=O)[nH]n2)cc1C	?	3%	-6%	0%
CC(=O)[C@@]1(O)Cc2c(O)c3c(c(O)c2[C@H](O[C@H]2C[C@H](N)[C@H](O)[C@H](C)O2)C1)C(=O)c1ccccc1C3=O	.	-2%	.	.
CCCCCCCCC(=O)N/N=C/c1cccc(Br)c1	21µM*	0%	-12%	4%
CCCCCCCCCCCC1=C(O)C(=O)C=C(O)C1=O	-30%	0%	2%	28µM*
CCN1CCN(C(=O)Cn2ncc3c4ccccc4n(Cc4c(C)cc(C)cc4C)c3c2=O)CC1	-1%	8%	-8%	16%
N#Cc1nc(-c2ccco2)oc1N1CCOCC1	.	13µM*	-2%	3%
CCN1C(=O)c2cccc3c(S(=O)(=O)N(C(C)=O)c4ccc(OC(C)=O)cc4)ccc1c23	26µM*	29%	-16%	11%
O=C(O)c1ccccc1-c1c2cc(I)c(=O)c(I)c-2oc2c(I)c(O)c(I)cc12	-27%	-1%	9.2µM*	?
COc1ccc(CCN(C)C(=O)c2cc(S(=O)(=O)NCc3ccccc3)ccc2C)cc1OC	16µM*	1%	-9%	5%
COc1ccc(SCC(CC(C)C)N2CCN(C)CCC2=O)cc1 (stereo not given)	?	.	-1%	5%
C#Cc1nc(Nc2cccc(Cl)c2)nc(NC2CCCC2)n1	?	.	-8%	7%
CCc1ccc(NCc2cc3ccc(OC)cc3n(CC(=O)Nc3ccccc3OC)c2=O)cc1	14%	0%	-1%	19%
COc1cc(NC(=O)c2cccc(Br)c2)nc(OC)n1	6%	14µM*	1%	-6%
Cc1cc(Br)cn2c(Cc3ccsc3)c(-c3ccco3)nc12	.	7.1µM*	.	.
CCN1CCN(C(c2ccc(SC)cc2)c2c(O)cc(C)n(CCOC)c2=O)CC1 (stereo not given)	.	2%	16%	4%
CCN1CCN(Cc2ccc(NC(=O)c3ccc(C)c(/C=C/c4cnc(Nc5cc(N6CCNCC6)nc(C)n5)cn4)c3)cc2C(F)(F)F)CC1	18µM*	-6%	?	?
O=C(C1CCC(CNS(=O)(=O)c2ccc(Br)s2)CC1)N1CCN(c2ccccc2)CC1 (stereo not given)	?	0%	-1%	-5%
O=[N+]([O-])c1ccc(/C=N/Nc2nc(N3CCCCC3)nc(N3CCCCC3)n2)o1	18µM*	6%	?	32%
CCC(C)(C)C1CCc2c(sc(N)c2C(N)=O)C1 (stereo not given)	18µM*	3%	8%	-2%
CCc1nn(CCCC(=O)N2CCN(c3cc(Cl)ccc3C)CC2)c(=O)c2cc3occc3n12	?	0%	-18%	33%
CCOC(=O)c1cc(-c2ccc3c(c2)OCCO3)nc2c1c(C)nn2CCC#N	21µM*	0%	-1%	17%
COc1cccc(CC(=O)Nc2nc(-c3cc(OC)ccc3OC)cs2)c1	-13%	0%	-1%	1%
O=S(=O)(NCCNc1nc(-c2ccco2)nc2ccccc12)c1ccccc1	12%	.	-3%	0%
Cn1c(NCc2ccncc2)nc2cc(-c3ccsc3)sc2c1=O	.	35%	.	.

Source: PubChem BioAssay
